Measured values: PubChem BioAssay
Unmarked numbers belong to inactive results. How the calls were made is not given here.

Target: Pantothenate synthetase (Mycobacterium tuberculosis (strain ATCC 25618 / H37Rv)) (UniProt P9WIL5)
Assay: Recombinant Mtb pantothenate synthetase (PanC) inhibitors, coupled enzyme, confirmatory (AID 375);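 further: 0% = full reaction with vehicle and 100% = no enzyme background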
Details: coupled enzyme assay; at 10 µM, stronger effect = higher value

Pantothenate synthetase (Mycobacterium tuberculosis (strain ATCC 25618 / H37Rv)), sequence (P9WIL5 whole entry, looked up): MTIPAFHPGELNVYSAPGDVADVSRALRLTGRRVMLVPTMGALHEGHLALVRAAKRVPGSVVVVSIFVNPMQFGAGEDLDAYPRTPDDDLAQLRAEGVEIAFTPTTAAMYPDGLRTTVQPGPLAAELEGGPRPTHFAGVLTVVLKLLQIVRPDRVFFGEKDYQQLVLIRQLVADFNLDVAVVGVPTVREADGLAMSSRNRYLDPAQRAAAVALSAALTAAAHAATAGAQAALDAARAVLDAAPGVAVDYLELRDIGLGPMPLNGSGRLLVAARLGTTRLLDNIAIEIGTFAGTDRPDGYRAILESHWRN

`Cc1c(NC(=O)CN2c3cccc4cccc(c34)S2(=O)=O)c(=O)n(-c2ccccc2)n1C` was tested. Which inhibition did it give?
Its inhibition is 0%.

How did the inhibition turn out when `CCN(CCNC(=O)C1CCN(S(=O)(=O)c2cccc3cccnc23)CC1)c1ccccc1` was run?
The inhibition was 1%.

With `CCOC(=O)c1oc2cc(OCC(N)=O)ccc2c(=O)c1-c1ccc(OC)c(OC)c1` as the compound, how does the inhibition read?
Its inhibition is 3%.

Which inhibition does the source give for `CN(C)/C=C(\C#N)c1nc2ccccc2[nH]1` here?
The inhibition was 0%.

How did the inhibition turn out when `COc1ccccc1N1CCN(C(=O)c2cc(C3CC3)on2)CC1` was run?
Its inhibition is 3%.

How did the inhibition turn out when `CCCCCn1c2nc3ccccc3nc2c2c(=O)n(CC(C)C)cnc21` was run?
Its inhibition is 7%.

How did the inhibition turn out when `CC(C)Oc1cc2oc(=O)c3c(c2cc1Cl)CCC3` was run?
The inhibition was 0%.

Which inhibition does the source give for `CCN(CC)S(=O)(=O)c1ccc(C(=O)N2CCN=C2SCc2cccnc2)cc1` here?
Its inhibition is 0%.

How did the inhibition turn out when `CCOc1cc(C2CC(=O)N3CN(C4CCCCC4)CSC3=C2C#N)ccc1O` (stereo unspecified) was run?
Its inhibition is 0%.

Which inhibition does the source give for `CCOc1ccc(NC(=O)CN(C)CC(=O)NC2CCCc3ccccc32)cc1OCC` (stereo unspecified) here?
The inhibition was 7%.

`Cc1ccc2[nH]c3c(c2c1)CN(C(=O)CN1CCN(c2cccc(C)c2C)CC1)CC3` was tested. Which inhibition did it give?
The inhibition was 0%.

`CCC(=O)N1CCc2cc(S(=O)(=O)CCC(=O)Nc3ccc(C)c(F)c3)ccc21` was tested. Which inhibition did it give?
The inhibition was 0%.

`COC(=O)c1ccccc1NC(=O)C12CCC(C)(C(=O)O1)C2(C)C` (stereo unspecified) was tested. Which inhibition did it give?
The inhibition was 0%.

For `O=C(CNC(=O)c1ccccc1C(=O)O)c1ccccc1`, which inhibition is on record?
Its inhibition is 0%.

For `CCCCN(CC)CCNC(=O)c1cc2c(C)nc3ccccc3c2o1`, which inhibition is on record?
The inhibition was 10%.

For `O=C(Nc1ccc(S(=O)(=O)NCCc2ccccc2)cc1)c1ccc(Br)o1`, which inhibition is on record?
Its inhibition is 3%.

With `Cc1ccc(C(c2nnnn2CCC(C)C)N2CCN(C)CC2)cc1` (stereo unspecified) as the compound, how does the inhibition read?
The inhibition was 2%.

For `CC(C)CNC(=O)C1C2C=CC(C2)C1C(=O)O` (stereo unspecified), which inhibition is on record?
Its inhibition is 7%.

How did the inhibition turn out when `CCn1c(NCc2ccc(N(C)C)cc2)nc2ccccc21` was run?
The inhibition was 0%.

Which inhibition does the source give for `C=CCC(NCc1ccco1)c1ccc(OC)cc1OC` (stereo unspecified) here?
Its inhibition is 3%.

With `CC(C)(C)C(=O)NC1CCN(C(=O)N2CCCC2)CC1` as the compound, how does the inhibition read?
Its inhibition is 6%.
